# Test results from ChEMBL document CHEMBL3988442, “University of Dundee, Small-Polar-MMV Screening Library” (2021).
# For some of these results: Results with a measured potency or affinity are listed apart.
# Experiments:
# [1] = molecular target: T1, Methionyl-tRNA synthetase, putative (Leishmania donovani (strain BPK282A1)) (UniProt E9BF75); assay: Leishmania donovani Methionine tRNA synthetase (LdMetRS):v7. Dose response assay; format: functional; set-up: conc 80 nM, time 150 minutes
# T1 sequence (whole entry): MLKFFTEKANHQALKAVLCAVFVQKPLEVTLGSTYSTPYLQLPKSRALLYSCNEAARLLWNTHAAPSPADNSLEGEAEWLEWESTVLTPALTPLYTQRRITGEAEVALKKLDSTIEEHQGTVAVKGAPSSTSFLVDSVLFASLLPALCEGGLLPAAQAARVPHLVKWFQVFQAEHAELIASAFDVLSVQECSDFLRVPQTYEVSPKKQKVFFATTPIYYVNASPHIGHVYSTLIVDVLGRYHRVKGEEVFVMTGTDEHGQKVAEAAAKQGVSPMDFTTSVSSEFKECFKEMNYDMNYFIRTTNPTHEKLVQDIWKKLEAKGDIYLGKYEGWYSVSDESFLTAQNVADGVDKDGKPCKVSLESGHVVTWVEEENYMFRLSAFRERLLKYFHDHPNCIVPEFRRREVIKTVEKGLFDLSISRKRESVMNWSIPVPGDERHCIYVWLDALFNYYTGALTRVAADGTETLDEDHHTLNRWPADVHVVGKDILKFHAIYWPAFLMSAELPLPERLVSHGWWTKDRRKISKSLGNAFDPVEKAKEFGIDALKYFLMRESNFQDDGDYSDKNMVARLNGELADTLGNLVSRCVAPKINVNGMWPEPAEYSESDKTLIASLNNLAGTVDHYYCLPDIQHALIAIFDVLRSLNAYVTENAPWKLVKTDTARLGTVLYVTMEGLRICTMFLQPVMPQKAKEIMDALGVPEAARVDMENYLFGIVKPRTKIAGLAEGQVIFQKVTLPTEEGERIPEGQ
# [2] = molecular target: Protein translocase subunit SecA (Escherichia coli (strain K12)) (UniProt P10408); assay: Assay to Identify E. coli SecA ATPase Inhibitors; format: functional; set-up: scale not given: direction of the effect not stated beside the values; settings: 30 µM
# [3] = molecular target: T2, Ubiquitin-activating enzyme e1, putative (Leishmania donovani (strain BPK282A1)) (UniProt E9BSI1); assay: Leishmania donovani Ubiquitin Activating Enzyme (LdE1); format: functional; set-up: scale not given: direction of the effect not stated beside the values; settings: 30 µM
# T2 sequence (whole entry): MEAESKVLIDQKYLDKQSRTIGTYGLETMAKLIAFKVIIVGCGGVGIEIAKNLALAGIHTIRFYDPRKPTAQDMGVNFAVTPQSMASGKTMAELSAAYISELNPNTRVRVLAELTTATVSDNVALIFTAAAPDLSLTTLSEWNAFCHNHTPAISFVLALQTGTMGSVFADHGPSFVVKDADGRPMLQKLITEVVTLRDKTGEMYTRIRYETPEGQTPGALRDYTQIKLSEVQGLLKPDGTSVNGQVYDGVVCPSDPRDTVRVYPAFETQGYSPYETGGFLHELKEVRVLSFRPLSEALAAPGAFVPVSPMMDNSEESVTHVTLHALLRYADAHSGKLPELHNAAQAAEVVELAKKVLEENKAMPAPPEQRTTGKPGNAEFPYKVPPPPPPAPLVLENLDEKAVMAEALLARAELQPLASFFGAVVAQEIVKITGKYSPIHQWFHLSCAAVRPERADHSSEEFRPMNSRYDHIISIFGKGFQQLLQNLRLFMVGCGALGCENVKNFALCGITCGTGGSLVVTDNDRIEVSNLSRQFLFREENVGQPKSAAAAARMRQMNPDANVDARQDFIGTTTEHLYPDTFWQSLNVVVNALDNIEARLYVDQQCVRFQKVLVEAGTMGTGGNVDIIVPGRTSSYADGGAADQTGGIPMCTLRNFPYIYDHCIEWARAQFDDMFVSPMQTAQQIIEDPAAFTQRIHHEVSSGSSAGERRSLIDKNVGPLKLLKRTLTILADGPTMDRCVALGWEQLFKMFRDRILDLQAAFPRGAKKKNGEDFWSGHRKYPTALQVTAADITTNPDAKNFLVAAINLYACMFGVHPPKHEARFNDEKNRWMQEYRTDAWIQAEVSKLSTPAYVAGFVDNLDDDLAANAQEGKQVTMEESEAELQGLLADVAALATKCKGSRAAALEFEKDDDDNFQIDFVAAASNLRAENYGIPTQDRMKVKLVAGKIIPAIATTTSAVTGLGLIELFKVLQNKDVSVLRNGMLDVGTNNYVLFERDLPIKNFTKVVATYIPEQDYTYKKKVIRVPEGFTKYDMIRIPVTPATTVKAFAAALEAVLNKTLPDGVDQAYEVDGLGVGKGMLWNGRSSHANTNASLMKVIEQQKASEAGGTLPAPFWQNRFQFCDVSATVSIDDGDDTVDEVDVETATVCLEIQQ
# [4] = molecular target: T3, Aspartate--tRNA(Asp/Asn) ligase (Mycobacterium tuberculosis (strain ATCC 25618 / H37Rv)) (UniProt P9WFW3); assay: Assay for Asp RNA synthetase-1 from Mycobacterium tuberculosis; format: functional; set-up: scale not given: direction of the effect not stated beside the values; settings: 30 µM; note: in the data most compounds retested in dose-response had high values
# T3 sequence (whole entry): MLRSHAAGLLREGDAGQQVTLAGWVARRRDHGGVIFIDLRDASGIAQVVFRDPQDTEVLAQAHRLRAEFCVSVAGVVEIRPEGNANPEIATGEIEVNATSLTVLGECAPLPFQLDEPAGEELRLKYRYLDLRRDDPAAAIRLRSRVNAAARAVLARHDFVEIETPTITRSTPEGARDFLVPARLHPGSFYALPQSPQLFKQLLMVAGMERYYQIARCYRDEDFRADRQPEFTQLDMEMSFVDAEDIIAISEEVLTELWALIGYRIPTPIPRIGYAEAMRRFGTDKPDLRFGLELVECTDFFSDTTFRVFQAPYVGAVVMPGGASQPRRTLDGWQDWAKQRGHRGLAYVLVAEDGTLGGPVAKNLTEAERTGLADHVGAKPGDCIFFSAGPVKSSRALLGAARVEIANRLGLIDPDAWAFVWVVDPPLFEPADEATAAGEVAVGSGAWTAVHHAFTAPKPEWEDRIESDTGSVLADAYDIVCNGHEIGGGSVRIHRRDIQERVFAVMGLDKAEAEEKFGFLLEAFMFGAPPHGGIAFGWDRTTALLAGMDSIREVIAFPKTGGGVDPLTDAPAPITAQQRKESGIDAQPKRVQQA
# [5] = molecular target: AMP-activated protein kinase, AMPK (Homo sapiens) (UniProt P54646+O43741+P54619+Q9UGJ0+Q9Y478+Q13131+Q9UGI9); assay: AMP-dependent Kinase enzyme assay. An in vitro enzyme assay that detects ADP turnover that is directly proportional to AMPK activity. This uses naive AMPK that is activated during the assay with MK-8722; format: functional; set-up: scale not given: direction of the effect not stated beside the values; settings: 30 µM
# [6] = molecular target: Sialic acid-binding Ig-like lectin 9 (Homo sapiens) (UniProt Q9Y336); assay: Hs-Siglec9 ALPHAscreen SOP 20170721; set-up: scale not given: direction of the effect not stated beside the values; settings: 10 µM
# [7] = tested on: Trypanosoma cruzi; assay: Trypanosoma cruzi phosphomannomutase and mannose-1-phosphate guanylyltransferase assay; format: functional; set-up: scale not given: direction of the effect not stated beside the values; settings: 10 µM
# [8] = molecular target: T4, Arginase-2, mitochondrial (Homo sapiens) (UniProt P78540); assay: in vitro enzyme assay to detect the production of urea directly proportional to the activity of Arginase II; format: functional; set-up: scale not given: in the data most compounds retested in dose-response had high values
# T4 sequence (whole entry): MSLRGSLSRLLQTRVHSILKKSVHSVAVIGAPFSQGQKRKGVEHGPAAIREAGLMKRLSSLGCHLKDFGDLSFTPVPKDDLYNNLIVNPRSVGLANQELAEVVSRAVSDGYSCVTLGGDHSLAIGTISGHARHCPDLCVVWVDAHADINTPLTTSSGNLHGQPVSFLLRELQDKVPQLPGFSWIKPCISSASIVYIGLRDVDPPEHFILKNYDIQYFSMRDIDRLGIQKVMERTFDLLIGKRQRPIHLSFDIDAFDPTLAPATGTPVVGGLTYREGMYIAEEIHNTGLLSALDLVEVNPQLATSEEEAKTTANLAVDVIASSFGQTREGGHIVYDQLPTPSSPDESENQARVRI
# [9] = molecular target: T5, Proteasome subunit beta (Trypanosoma cruzi) (UniProt O96673); assay: Trypanosoma cruzi proteasome chymotrypsin-like activity (TcProtChymo) assay.; format: functional; set-up: scale not given: in the data most compounds retested in dose-response had high values; settings: 9.37 µM
# T5 sequence (whole entry): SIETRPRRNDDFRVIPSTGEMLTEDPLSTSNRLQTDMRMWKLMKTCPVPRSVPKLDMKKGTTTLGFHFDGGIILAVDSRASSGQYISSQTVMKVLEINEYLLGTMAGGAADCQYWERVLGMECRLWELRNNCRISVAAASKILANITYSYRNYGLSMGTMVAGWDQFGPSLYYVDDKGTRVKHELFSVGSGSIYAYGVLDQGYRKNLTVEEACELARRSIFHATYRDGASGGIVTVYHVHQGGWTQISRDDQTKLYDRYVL
# [10] = species on record: Homo sapiens; assay: To identify inhibition of the IFN signalling (Jak-Stat) pathway via expression of an eGFP reporter gene under the control of an IFN-stimulated response element (ISRE) containing MxA promoter.; format: functional; set-up: scale not given: direction of the effect not stated beside the values; settings: 30 µM
# [11] = molecular target: Shiga toxin 2 (Escherichia coli O157:H7) (UniProt P09385+P09386); assay: E. coli 0.157:H7 Shiga Toxin SOP - stx2 screening assay; format: functional; set-up: scale not given: direction of the effect not stated beside the values; settings: 30 µM
# [12] = molecular target: T6, Tyrosyl-tRNA synthetase, putative (Trypanosoma cruzi (strain CL Brener)) (UniProt Q4DSP6); assay: Trypanosoma cruzi tyrosyl tRNA synthetase (TcYRS) _High Tyrosine SOP; format: functional; set-up: scale not given: in the data most compounds retested in dose-response had high values; settings: 30 µM
# T6 sequence (whole entry): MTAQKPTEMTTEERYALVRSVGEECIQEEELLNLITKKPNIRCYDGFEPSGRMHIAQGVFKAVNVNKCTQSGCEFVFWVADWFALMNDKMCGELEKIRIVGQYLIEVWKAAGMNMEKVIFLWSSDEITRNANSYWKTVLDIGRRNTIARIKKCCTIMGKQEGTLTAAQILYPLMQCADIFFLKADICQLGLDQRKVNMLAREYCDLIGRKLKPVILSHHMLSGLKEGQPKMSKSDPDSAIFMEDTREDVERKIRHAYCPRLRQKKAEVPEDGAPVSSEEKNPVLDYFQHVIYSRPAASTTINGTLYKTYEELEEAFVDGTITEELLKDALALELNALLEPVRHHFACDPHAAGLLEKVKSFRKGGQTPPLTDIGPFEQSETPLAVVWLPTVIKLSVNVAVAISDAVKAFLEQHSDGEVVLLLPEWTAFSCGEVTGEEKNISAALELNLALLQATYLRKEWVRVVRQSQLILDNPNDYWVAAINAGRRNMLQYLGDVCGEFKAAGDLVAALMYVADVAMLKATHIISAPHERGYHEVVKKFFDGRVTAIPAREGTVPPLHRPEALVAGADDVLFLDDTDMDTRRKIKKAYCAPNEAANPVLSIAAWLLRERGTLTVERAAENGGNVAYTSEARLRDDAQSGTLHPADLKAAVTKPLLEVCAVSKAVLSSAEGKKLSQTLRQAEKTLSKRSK
# [13] = molecular target: T6, Tyrosyl-tRNA synthetase, putative (Trypanosoma cruzi (strain CL Brener)); assay: Trypanosoma cruzi tyrosyl tRNA synthetase (TcYRS) SOP; format: functional; set-up: scale not given: direction of the effect not stated beside the values; settings: 30 µM
# [14] = molecular target: Chromo domain-containing protein 1 (Saccharomyces cerevisiae (strain ATCC 204508 / S288c) (Baker's yeast)) (UniProt P32657); assay: ScCHD-1 Enzyme Inhibition Assay; format: functional; set-up: scale not given: in the data most compounds retested in dose-response had high values; settings: 30 µM
# Chromo domain-containing protein 1 (Saccharomyces cerevisiae (strain ATCC 204508 / S288c) (Baker's yeast)), sequence (P32657 whole entry, the tested form may be a part): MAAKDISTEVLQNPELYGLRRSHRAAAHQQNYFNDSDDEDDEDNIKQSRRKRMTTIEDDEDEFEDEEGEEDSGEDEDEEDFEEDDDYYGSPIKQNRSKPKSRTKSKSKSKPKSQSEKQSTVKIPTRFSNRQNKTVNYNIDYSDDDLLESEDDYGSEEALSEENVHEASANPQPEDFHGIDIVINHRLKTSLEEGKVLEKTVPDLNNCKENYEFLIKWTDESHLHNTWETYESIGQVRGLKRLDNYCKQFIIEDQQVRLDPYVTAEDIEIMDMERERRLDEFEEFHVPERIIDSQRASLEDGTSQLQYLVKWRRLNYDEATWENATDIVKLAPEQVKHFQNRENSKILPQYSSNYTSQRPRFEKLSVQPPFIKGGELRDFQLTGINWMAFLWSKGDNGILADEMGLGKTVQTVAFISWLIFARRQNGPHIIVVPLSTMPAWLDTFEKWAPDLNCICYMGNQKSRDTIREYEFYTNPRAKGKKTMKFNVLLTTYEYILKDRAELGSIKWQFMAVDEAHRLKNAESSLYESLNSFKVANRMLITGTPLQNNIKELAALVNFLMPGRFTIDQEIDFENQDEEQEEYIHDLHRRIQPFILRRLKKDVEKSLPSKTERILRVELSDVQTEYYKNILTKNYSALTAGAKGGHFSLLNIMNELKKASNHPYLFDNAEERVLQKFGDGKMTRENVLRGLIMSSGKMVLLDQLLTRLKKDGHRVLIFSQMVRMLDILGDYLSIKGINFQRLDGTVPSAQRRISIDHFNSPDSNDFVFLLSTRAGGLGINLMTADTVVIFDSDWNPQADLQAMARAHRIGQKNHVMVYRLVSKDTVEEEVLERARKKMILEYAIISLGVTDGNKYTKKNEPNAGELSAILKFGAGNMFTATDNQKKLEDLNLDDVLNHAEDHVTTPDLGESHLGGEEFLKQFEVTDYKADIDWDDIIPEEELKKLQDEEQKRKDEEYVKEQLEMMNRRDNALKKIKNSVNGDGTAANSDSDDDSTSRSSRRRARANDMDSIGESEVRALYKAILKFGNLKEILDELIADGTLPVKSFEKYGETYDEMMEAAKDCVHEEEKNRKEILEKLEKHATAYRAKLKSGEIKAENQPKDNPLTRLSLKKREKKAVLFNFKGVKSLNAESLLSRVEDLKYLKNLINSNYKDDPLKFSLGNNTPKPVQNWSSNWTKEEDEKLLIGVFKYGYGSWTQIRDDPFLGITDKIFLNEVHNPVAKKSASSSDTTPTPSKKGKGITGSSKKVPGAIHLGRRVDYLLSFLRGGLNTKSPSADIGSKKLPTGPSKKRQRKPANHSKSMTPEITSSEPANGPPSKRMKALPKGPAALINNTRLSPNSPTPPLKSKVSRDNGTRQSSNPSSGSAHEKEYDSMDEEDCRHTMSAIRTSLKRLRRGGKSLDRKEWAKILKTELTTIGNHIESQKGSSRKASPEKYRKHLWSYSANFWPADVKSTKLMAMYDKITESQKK
# Protein translocase subunit SecA (Escherichia coli (strain K12)), sequence (P10408 whole entry): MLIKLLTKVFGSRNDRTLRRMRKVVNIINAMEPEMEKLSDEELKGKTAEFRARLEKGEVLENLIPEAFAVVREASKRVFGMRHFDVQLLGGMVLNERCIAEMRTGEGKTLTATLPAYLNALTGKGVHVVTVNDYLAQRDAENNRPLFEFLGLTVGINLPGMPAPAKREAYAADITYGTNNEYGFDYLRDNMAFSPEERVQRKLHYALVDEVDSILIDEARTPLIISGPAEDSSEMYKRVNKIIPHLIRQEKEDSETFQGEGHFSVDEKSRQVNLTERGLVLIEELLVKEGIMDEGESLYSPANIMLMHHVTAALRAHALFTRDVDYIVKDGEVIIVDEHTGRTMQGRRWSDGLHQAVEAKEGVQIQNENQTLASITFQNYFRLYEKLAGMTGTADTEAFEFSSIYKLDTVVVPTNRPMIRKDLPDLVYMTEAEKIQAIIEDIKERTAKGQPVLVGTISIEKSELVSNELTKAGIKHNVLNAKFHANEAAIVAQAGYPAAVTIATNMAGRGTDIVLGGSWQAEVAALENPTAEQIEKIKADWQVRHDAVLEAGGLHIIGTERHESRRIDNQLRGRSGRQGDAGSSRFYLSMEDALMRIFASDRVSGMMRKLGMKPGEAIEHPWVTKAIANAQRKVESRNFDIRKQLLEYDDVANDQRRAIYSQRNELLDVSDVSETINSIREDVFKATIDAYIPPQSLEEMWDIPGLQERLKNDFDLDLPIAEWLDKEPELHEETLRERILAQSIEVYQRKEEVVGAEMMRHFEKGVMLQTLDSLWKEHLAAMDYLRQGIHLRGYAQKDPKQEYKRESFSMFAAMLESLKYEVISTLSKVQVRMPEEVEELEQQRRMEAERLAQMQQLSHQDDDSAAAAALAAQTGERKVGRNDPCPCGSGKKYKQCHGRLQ
# Sialic acid-binding Ig-like lectin 9 (Homo sapiens), sequence (Q9Y336 whole entry): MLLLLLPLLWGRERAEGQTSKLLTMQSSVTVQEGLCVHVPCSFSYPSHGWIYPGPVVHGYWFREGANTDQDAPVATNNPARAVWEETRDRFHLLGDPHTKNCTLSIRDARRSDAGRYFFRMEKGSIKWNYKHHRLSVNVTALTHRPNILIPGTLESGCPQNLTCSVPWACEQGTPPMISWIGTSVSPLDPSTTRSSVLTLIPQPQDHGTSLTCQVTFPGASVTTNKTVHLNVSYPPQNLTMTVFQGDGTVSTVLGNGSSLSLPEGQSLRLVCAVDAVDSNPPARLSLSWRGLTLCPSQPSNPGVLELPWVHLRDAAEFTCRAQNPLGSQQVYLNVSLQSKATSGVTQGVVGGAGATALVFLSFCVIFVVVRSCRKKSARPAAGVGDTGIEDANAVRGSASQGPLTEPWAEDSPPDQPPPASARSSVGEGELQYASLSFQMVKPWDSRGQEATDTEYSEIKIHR
structure (smiles),measurement,setting,value
COc1ccc(Cl)cc1Cl,PXC50,[1]; MAX_EFFECT 11.87904968,< 3
same,PXC50,[1]; MAX_EFFECT 16.92015209,< 3
Cn1cc(C(=O)Nc2ccccc2)c2ccccc21,PXC50,[1]; MAX_EFFECT 6.666666667,< 4
COC(=O)Nc1cc(Cl)cc(Cl)c1,PXC50,[1]; MAX_EFFECT 8.423326134,< 3
same,PXC50,[1]; MAX_EFFECT 23.76425856,< 3
Clc1cc(CN2CCCN3CCCC3C2)c2ncccc2c1 (stereo not drawn),PXC50,"[1]; BOTTOM 3.20477061, HILLSLOPE 1.084567425, MAX_EFFECT 62.37623762, TOP 100.0",4.18
same,PXC50,"[1]; BOTTOM 6.472550683, HILLSLOPE 0.834102773, MAX_EFFECT 67.39130435, TOP 100.0",4.08
same,PXC50,"[1]; BOTTOM 6.940148658, HILLSLOPE 1.034617946, MAX_EFFECT 59.85663082, TOP 100.0",4.1
FC(F)(F)c1cc(-c2cccs2)nc(N2CCN3CCCC3C2)n1 (stereo not drawn),PXC50,[1]; MAX_EFFECT 13.05483029,< 4
same,PXC50,[1]; MAX_EFFECT 13.8381201,< 4
NCC(O)c1cc(Cl)cc(Cl)c1 (stereo not drawn),PXC50,[1]; MAX_EFFECT 9.287257019,< 3
same,PXC50,[1]; MAX_EFFECT 13.11787072,< 3
Cc1cc(Cl)cc(Cl)c1O,PXC50,[1]; MAX_EFFECT 7.127429806,< 3
same,PXC50,[1]; MAX_EFFECT 14.63878327,< 3
O=C1CSC(c2ccsc2)c2c(n(C3CCOCC3)[nH]c2=O)N1 (stereo not drawn),Percent Effect,[2],-1.28%
same,Percent Effect,[3],14.7%
same,Percent Effect,[4],-2.38%
same,Percent Effect,[5],-5.51%
same,Percent Effect,[6],3.3%
same,Percent Effect,[7],-0.589%
same,Percent Effect,[8]; 30 µM,7.03%
same,Percent Effect,[8]; 33.3 µM,94.2%
same,Percent Effect,[9],8.13%
same,Percent Effect,[10],6.12%
same,Percent Effect,[11],-12.8%
same,Percent Effect,[12],6.35%
same,Percent Effect,[13],12.8%
same,Percent Effect,[14],-11.9%
